Assay results from PubChem BioAssay (Tox21).
Records with an inconclusive call do not appear. A call without a number means that no potency is given here. Values without a mark were called inactive. The source made the active and inactive calls. The call rests on the fitted dose curve; in most records, active means well fitted curve in the direction sought with a large enough effect in the repeat runs; inconclusive means weak or mixed curves; inactive means no such curve, though single readings can be large; an effect the other way counts as inactive or inconclusive.

experiment: Human pregnane X receptor (PXR) small molecule agonists, qHTS cell viability counter screen (AID 1346977); conditions: PXR-Luc HepG2 viability, CellTiter-Fluor, 24 h; series mostly up to 92.4 µM; further: nearly all actives have a fitted effect of over 50% in size
Method in brief: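 Cytotoxicity counter screen run in the same wells as the PXR luciferase assay, using PXR-Luc HepG2 cells in charcoal-stripped serum medium. Viability: CellTiter-Fluor fluorescence after 24hr compound treatment.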

With `Cc1cc(C)c(N=Nc2c(O)c(S(=O)(=O)O)cc3cc(S(=O)(=O)O)ccc23)cc1C` as the compound, how does the activity change, negative = cytotoxicity read?
The activity change, negative = cytotoxicity was -25% [at 8.39 µM].

With `c1ccc(Cc2ccccc2)cc1` as the compound, how does the Potency read?
The Potency was “inactive”.

For `CC1(C)[C@@H]2CC[C@@]1(C)[C@H](O)C2`, which Potency is on record?
Its Potency is “inactive”.

For `O=C(CO)[C@@H](O)[C@H](O)[C@@H](O)CO`, which Potency is on record?
The Potency was “inactive”.

Which Potency does the source give for `CC1(C)OC[C@@H](COC(=O)CCc2ccc(OC[C@@H](O)CNCCNC(=O)N3CCOCC3)cc2)O1` here?
The Potency was “inactive”.

Which Potency does the source give for `O=C(CO)[C@@H](O)[C@H](O)[C@H](O)CO` here?
Its Potency is “inactive”.

Which Potency does the source give for `O=[N+]([O-])c1cncn1CCN1CCOCC1` here?
Its Potency is “inactive”.

With `CC(C)=CCC/C(C)=C/C#N` as the compound, how does the Potency read?
Its Potency is “inactive”.

Which Potency does the source give for `Cc1ccccc1N=C(N)N=C(N)N` here?
Its Potency is “inactive”.

With `Nc1ccn([C@@H]2O[C@H](CO)[C@@H](O)[C@@H]2O)c(=O)n1` as the compound, how does the Potency read?
Its Potency is “inactive”.

For `CC(C)c1ccc2ncccc2c1`, which Potency is on record?
Its Potency is “inactive”.

For `CCC(C(=O)NC(=O)NC(C)=O)c1ccccc1` (centres undefined), which Potency is on record?
Its Potency is “inactive”.

Which Potency does the source give for `CCC(=O)OCc1ccccc1` here?
The Potency was “inactive”.

For `CC(C)(CCC(=O)O)C(=O)O`, which Potency is on record?
Its Potency is “inactive”.

Which Potency does the source give for `CC(=O)c1cnccn1` here?
The Potency was “inactive”.

For `O=S(=O)(O)c1cccc2c(S(=O)(=O)O)cccc12`, which Potency is on record?
The Potency was “inactive”.

For `COCCOCC(OC)OC`, which Potency is on record?
Its Potency is “inactive”.

Which Potency does the source give for `NC(=O)Cc1cccc2ccccc12` here?
Its Potency is “inactive”.

With `O=C(c1ccccc1)C1(O)CCCCC1` as the compound, how does the Potency read?
The Potency was “inactive”.

Which Potency does the source give for `CCN(C=O)CC` here?
Its Potency is “inactive”.

With `O=C1CCCCCCCCCCCCCCO1` as the compound, how does the Potency read?
Its Potency is “inactive”.

With `CC1=NS(=O)(=O)c2cc(Cl)ccc2N1` as the compound, how does the Potency read?
The Potency was “inactive”.

Which Potency does the source give for `CC(C)C1CCC(O)CC1` (centres undefined) here?
Its Potency is “inactive”.

Which Potency does the source give for `C=CCOCC(O)CO` (centres undefined) here?
The Potency was “inactive”.

Which Potency does the source give for `CCCCOC(=O)CCC(C)=O` here?
Its Potency is “inactive”.

Which Potency does the source give for `CCOc1c(N2CCOCC2)cnn(C)c1=O` here?
The Potency was “inactive”.

With `C1CCC2(CCCCO2)OC1` as the compound, how does the Potency read?
Its Potency is “inactive”.

With `CC(C)[C@H]1CC[C@@H](C)CC1=O` as the compound, how does the Potency read?
Its Potency is “inactive”.

Which Potency does the source give for `c1ccc(CCc2ccccc2)cc1` here?
The Potency was “inactive”.

With `CCOC(=O)CCC(=O)OCC` as the compound, how does the Potency read?
Its Potency is “inactive”.

With `COC(=O)Nc1ccc(Cl)c(Cl)c1` as the compound, how does the Potency read?
Its Potency is “inactive”.

Which Potency does the source give for `C=C(C)C(=O)OCCOCCOCCOCCOC(=O)C(=C)C` here?
The Potency was “inactive”.

With `CNCCO` as the compound, how does the Potency read?
The Potency was “inactive”.

For `CC1=CCC(O)(C(C)C)CC1` (centres undefined), which Potency is on record?
The Potency was “inactive”.

Which Potency does the source give for `CC12CCC(C(=O)C1=O)C2(C)C` (centres undefined) here?
Its Potency is “inactive”.

Which Potency does the source give for `O=CN(CCO)CCO` here?
The Potency was “inactive”.

With `CC(=O)C1CCCCC1=O` (centres undefined) as the compound, how does the Potency read?
Its Potency is “inactive”.

Which Potency does the source give for `CN1C(C)(C)CC(O)CC1(C)C` here?
Its Potency is “inactive”.

experiment: Caspase-3/7 induction in HepG2 cells by small molecules, qHTS assay (AID 1346978); conditions: HepG2 caspase-3/7 activation, Caspase-Glo luminescence, 17 h; series mostly up to 92.4 µM; further: nearly all actives have a fitted effect of over 15% in size
Method in brief: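 Caspase-3/7 induction was measured by Caspase-Glo 3/7 luminescence (30 min, room temperature) after a 17 hr compound exposure of wild-type HepG2 cells seeded at 2,000 per well and pre-incubated 5 hr.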

Which caspase activation does the source give for `Cc1cc(C)c(N=Nc2c(O)c(S(=O)(=O)O)cc3cc(S(=O)(=O)O)ccc23)cc1C` here?
The caspase activation was -0.299% [at 8.39 µM].

With `c1ccc(Cc2ccccc2)cc1` as the compound, how does the outcome read?
Its outcome is “inactive”.

For `CC1(C)[C@@H]2CC[C@@]1(C)[C@H](O)C2`, which outcome is on record?
Its outcome is “inactive”.

Which outcome does the source give for `O=C(CO)[C@@H](O)[C@H](O)[C@@H](O)CO` here?
The outcome was “inactive”.

With `CC1(C)OC[C@@H](COC(=O)CCc2ccc(OC[C@@H](O)CNCCNC(=O)N3CCOCC3)cc2)O1` as the compound, how does the outcome read?
Its outcome is “inactive”.

Which outcome does the source give for `O=C(CO)[C@@H](O)[C@H](O)[C@H](O)CO` here?
Its outcome is “inactive”.

Which outcome does the source give for `O=[N+]([O-])c1cncn1CCN1CCOCC1` here?
The outcome was “inactive”.

With `CC(C)=CCC/C(C)=C/C#N` as the compound, how does the outcome read?
Its outcome is “inactive”.

For `Cc1ccccc1N=C(N)N=C(N)N`, which outcome is on record?
The outcome was “inactive”.

For `Nc1ccn([C@@H]2O[C@H](CO)[C@@H](O)[C@@H]2O)c(=O)n1`, which outcome is on record?
Its outcome is “inactive”.

Which outcome does the source give for `CC(C)c1ccc2ncccc2c1` here?
Its outcome is “inactive”.

With `CCC(C(=O)NC(=O)NC(C)=O)c1ccccc1` (centres undefined) as the compound, how does the outcome read?
Its outcome is “inactive”.

With `CCC(=O)OCc1ccccc1` as the compound, how does the outcome read?
The outcome was “inactive”.

With `CC(C)(CCC(=O)O)C(=O)O` as the compound, how does the outcome read?
Its outcome is “inactive”.

With `CC(=O)c1cnccn1` as the compound, how does the outcome read?
The outcome was “inactive”.

With `O=S(=O)(O)c1cccc2c(S(=O)(=O)O)cccc12` as the compound, how does the outcome read?
Its outcome is “inactive”.

Which outcome does the source give for `COCCOCC(OC)OC` here?
The outcome was “inactive”.

With `NC(=O)Cc1cccc2ccccc12` as the compound, how does the outcome read?
Its outcome is “inactive”.

Which outcome does the source give for `O=C(c1ccccc1)C1(O)CCCCC1` here?
Its outcome is “inactive”.

Which outcome does the source give for `CCN(C=O)CC` here?
The outcome was “inactive”.

Which outcome does the source give for `O=C1CCCCCCCCCCCCCCO1` here?
Its outcome is “inactive”.

Which outcome does the source give for `CC1=NS(=O)(=O)c2cc(Cl)ccc2N1` here?
The outcome was “inactive”.

Which outcome does the source give for `CC(C)C1CCC(O)CC1` (centres undefined) here?
The outcome was “inactive”.

Which outcome does the source give for `C=CCOCC(O)CO` (centres undefined) here?
The outcome was “inactive”.

For `CCCCOC(=O)CCC(C)=O`, which outcome is on record?
Its outcome is “inactive”.

Which outcome does the source give for `CCOc1c(N2CCOCC2)cnn(C)c1=O` here?
Its outcome is “inactive”.

Which outcome does the source give for `C1CCC2(CCCCO2)OC1` here?
The outcome was “inactive”.

Which outcome does the source give for `CC(C)[C@H]1CC[C@@H](C)CC1=O` here?
The outcome was “inactive”.

With `c1ccc(CCc2ccccc2)cc1` as the compound, how does the outcome read?
The outcome was “inactive”.

With `CCOC(=O)CCC(=O)OCC` as the compound, how does the outcome read?
Its outcome is “inactive”.

Which outcome does the source give for `COC(=O)Nc1ccc(Cl)c(Cl)c1` here?
Its outcome is “inactive”.

For `C=C(C)C(=O)OCCOCCOCCOCCOC(=O)C(=C)C`, which outcome is on record?
The outcome was “inactive”.

For `CNCCO`, which outcome is on record?
The outcome was “inactive”.

Which outcome does the source give for `CC1=CCC(O)(C(C)C)CC1` (centres undefined) here?
Its outcome is “inactive”.

Which outcome does the source give for `CC12CCC(C(=O)C1=O)C2(C)C` (centres undefined) here?
Its outcome is “inactive”.

With `O=CN(CCO)CCO` as the compound, how does the outcome read?
The outcome was “inactive”.

Which outcome does the source give for `CC(=O)C1CCCCC1=O` (centres undefined) here?
Its outcome is “inactive”.

Which outcome does the source give for `CN1C(C)(C)CC(O)CC1(C)C` here?
The outcome was “inactive”.

experiment: Caspase-3/7 induction in CHO-K1 cells by small molecules, qHTS cell viability counter screen (AID 1346979); conditions: CellTiter-Fluor fluorescence, 17 h; series mostly up to 92.4 µM; further: nearly all actives have a fitted effect of over 35% in size
Method in brief: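 Cytotoxicity counter screen run in parallel with the caspase-3/7 assay: CHO-K1 cells, 16hr compound treatment at 37C, then CellTiter-Fluor for 1hr before fluorescence reading.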

Which activity change, negative = cytotoxicity does the source give for `Cc1cc(C)c(N=Nc2c(O)c(S(=O)(=O)O)cc3cc(S(=O)(=O)O)ccc23)cc1C` here?
The activity change, negative = cytotoxicity was -8.22% [at 8.39 µM].

With `c1ccc(Cc2ccccc2)cc1` as the compound, how does the Potency read?
Its Potency is “inactive”.

For `CC1(C)[C@@H]2CC[C@@]1(C)[C@H](O)C2`, which Potency is on record?
The Potency was “inactive”.

For `O=C(CO)[C@@H](O)[C@H](O)[C@@H](O)CO`, which Potency is on record?
The Potency was “inactive”.

With `CC1(C)OC[C@@H](COC(=O)CCc2ccc(OC[C@@H](O)CNCCNC(=O)N3CCOCC3)cc2)O1` as the compound, how does the Potency read?
Its Potency is “inactive”.

Which Potency does the source give for `O=C(CO)[C@@H](O)[C@H](O)[C@H](O)CO` here?
The Potency was “inactive”.

Which Potency does the source give for `O=[N+]([O-])c1cncn1CCN1CCOCC1` here?
Its Potency is “inactive”.

Which Potency does the source give for `CC(C)=CCC/C(C)=C/C#N` here?
The Potency was “inactive”.

Which Potency does the source give for `Cc1ccccc1N=C(N)N=C(N)N` here?
The Potency was “inactive”.

For `Nc1ccn([C@@H]2O[C@H](CO)[C@@H](O)[C@@H]2O)c(=O)n1`, which Potency is on record?
Its Potency is “inactive”.

For `CC(C)c1ccc2ncccc2c1`, which Potency is on record?
The Potency was “inactive”.

For `CCC(C(=O)NC(=O)NC(C)=O)c1ccccc1` (centres undefined), which Potency is on record?
Its Potency is “inactive”.

Which Potency does the source give for `CCC(=O)OCc1ccccc1` here?
The Potency was “inactive”.

Which Potency does the source give for `CC(C)(CCC(=O)O)C(=O)O` here?
Its Potency is “inactive”.

With `CC(=O)c1cnccn1` as the compound, how does the Potency read?
Its Potency is “inactive”.

For `O=S(=O)(O)c1cccc2c(S(=O)(=O)O)cccc12`, which Potency is on record?
Its Potency is “inactive”.

Which Potency does the source give for `COCCOCC(OC)OC` here?
Its Potency is “inactive”.

With `NC(=O)Cc1cccc2ccccc12` as the compound, how does the Potency read?
Its Potency is “inactive”.

With `O=C(c1ccccc1)C1(O)CCCCC1` as the compound, how does the Potency read?
Its Potency is “inactive”.

For `CCN(C=O)CC`, which Potency is on record?
The Potency was “inactive”.

Which Potency does the source give for `O=C1CCCCCCCCCCCCCCO1` here?
Its Potency is “inactive”.

For `CC1=NS(=O)(=O)c2cc(Cl)ccc2N1`, which Potency is on record?
The Potency was “inactive”.

With `CC(C)C1CCC(O)CC1` (centres undefined) as the compound, how does the Potency read?
The Potency was “inactive”.

Which Potency does the source give for `C=CCOCC(O)CO` (centres undefined) here?
Its Potency is “inactive”.

With `CCCCOC(=O)CCC(C)=O` as the compound, how does the Potency read?
The Potency was “inactive”.

With `CCOc1c(N2CCOCC2)cnn(C)c1=O` as the compound, how does the Potency read?
Its Potency is “inactive”.

For `C1CCC2(CCCCO2)OC1`, which Potency is on record?
The Potency was “inactive”.

For `CC(C)[C@H]1CC[C@@H](C)CC1=O`, which Potency is on record?
The Potency was “inactive”.

With `c1ccc(CCc2ccccc2)cc1` as the compound, how does the Potency read?
Its Potency is “inactive”.

For `CCOC(=O)CCC(=O)OCC`, which Potency is on record?
The Potency was “inactive”.

Which Potency does the source give for `COC(=O)Nc1ccc(Cl)c(Cl)c1` here?
The Potency was “inactive”.

For `C=C(C)C(=O)OCCOCCOCCOCCOC(=O)C(=C)C`, which Potency is on record?
Its Potency is “inactive”.

For `CNCCO`, which Potency is on record?
The Potency was “inactive”.

With `CC1=CCC(O)(C(C)C)CC1` (centres undefined) as the compound, how does the Potency read?
Its Potency is “inactive”.

For `CC12CCC(C(=O)C1=O)C2(C)C` (centres undefined), which Potency is on record?
Its Potency is “inactive”.

With `O=CN(CCO)CCO` as the compound, how does the Potency read?
The Potency was “inactive”.

Which Potency does the source give for `CC(=O)C1CCCCC1=O` (centres undefined) here?
Its Potency is “inactive”.

Which Potency does the source give for `CN1C(C)(C)CC(O)CC1(C)C` here?
The Potency was “inactive”.
